# Reference: the supplement of paper PMC10105736
# A number with no mark means an inactive call.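 How the source made its calls: active = MAPPIT score above the 99th percentile of random reference set scores in the same batch; inactive = at or below it.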
# B1: spir (protein)
# chain: MTEHQAEEQADTPPTKVKATPTPTPSGKFKDAKEDAFLSTSPDSANGDAQHKLPADQLAMSSSAHPQQAGQARPLILQAFHRCSSPEQCVTLHDILDSFKAPLSEDQAWALIHQFAGLYHQVAVQAHTCAADYEAALPTGFELHFHRDGSVHFSGPDQLTPKEQLQQEQIPLPPQHDVIVDQPDHSASSSGDSSVINRAFDNSNHHHHHQHHHPPLVVSHRKIISELAEIVYTALDYNLPEDEECQVSQELENLFNFMTADETDDDCIDEGIDEGDKRWDDESEEERNDTKELEHIIETCRNHIKTTLPENHYRAVCRALVTETIELRVFLQQVLNNEAGAEKLIKASESSATTQQELAKLGFNDWARFWVQVIDELRRGVRLKKSNHERTPIEYELTPYEILMGDIRAKKYQLRKVMVNGDIPPRVKKDAHAMILEFIRSRPPLKKASDRQLGPPRMCEPSPREQLMESIRKGKELKQITPPEAPTLRERVLPSANSTLSRSRQRLIKVDFSKFQDDDLFYDENSISSSHSTAATHQHHPHFAEMHRCSQPKMPPYPFGGYMVPSQARQDCRETASLMRPRRTMEPAKQVPPPEEPSFTKDEYHKFYDTALESYDLATQCESRRASLRRHTIVGCQSNLDETHSMPPTRPESRQSDDVSKETPKRSPAEQTHPSDEGSSTSSLGPWNKSFMDKQTWMERGDDRLSVTLAEIVHIRSVMTKAELEGLPMDVRVKEDVEKRRVCFLCLRTRFSFFGPWGIQCKLCQRTVCAKCYTKMRIPSEHFRNVPLVLISPSLLSSPASSSTPSPSHHAQQAHSSSTGNIMDDQFPKSLIERLLRSESDRKTRSTVGSAPSSPKHQRSNMSTPGISVGPGASSSSAAATGQAVEALHDQATMSSSYSAAMRPSGVHQQQKQHYNNAMSRSMEGPRSLPVHSPAYRPLSNNSTLERKSRFSRGFNLFSSGSHLAQTQEQKENLRGEQVTVCNDCQGLVNEITSSVKQKRSSARNRTIQNLTLDLTPVWK
# B2: stas (protein)
# chain: MSYCSGVAISADEGITMRNGRAKALQEHSPDQVATPLLPQVPPQEQQDLNPQQQQQQQQQQQATPQKQAMSADEKKATKKSLVIVAGIFVASLVTMCYVYAIFPELNASEKQHLKIPRDIQDAKMLAKVLDRYKDMYYFEVMFGVVVAYVFLQTFAIPGSLFLSILLGFLYKFPIALFLICFCSALGATLCYTLSNLVGRRLIRHFWPKKTSEWSKHVEEYRDSLFNYMLFLRMTPILPNWFINLASPVIGVPLHIFALGTFCGVAPPSVIAIQAGKTLQKMTSSSEAFSWTSMGILMACACASLLPGLLKNKFKHKKEA
# B3: Crk (protein)
# chain: MDTFDVSDRNSWYFGPMSRQDATEVLMNERERGVFLVRDSNSIAGDYVLCVREDTKVSNYIINKVQQQDQIVYRIGDQSFDNLPKLLTFYTLHYLDTTPLKRPACRRVEKVIGKFDFVGSDQDDLPFQRGEVLTIVRKDEDQWWTARNSSGKIGQIPVPYIQQYDDYMDEDAIDKNEPSISGSSNVFESTLKRTDLNRKLPAYARVKQSRVPNAYDKTALKLEIGDIIKVTKTNINGQWEGELNGKNGHFPFTHVEFVDDCDLSKNSTEIC
# B4: Ald1 (protein)
# chain: MTTYFNYPSKELQDELREIAQKIVAPGKGILAADESGPTMGKRLQDIGVENTEDNRRAYRQLLFSTDPKLAENISGVILFHETLYQKADDGTPFAEILKKKGIILGIKVDKGVVPLFGSEDEVTTQGLDDLAARCAQYKKDGCDFAKWRCVLKIGKNTPSYQSILENANVLARYASICQSQRIVPIVEPEVLPDGDHDLDRAQKVTETVLAAVYKALSDHHVYLEGTLLKPNMVTAGQSAKKNTPEEIALATVQALRRTVPAAVTGVTFLSGGQSEEEATVNLSAINNVPLIRPWALTFSYGRALQASVLRAWAGKKENIAAGQNELLKRAKANGDAAQGKYVAGSAGAGSGSLFVANHAY
# B5: Mst57Da (protein)
# chain: MKFLALFVTLLVVLALVSAQKSQNTNHNVIVIGAKKPGAAPAAAAAAAPAAPPAAAPAAAPAAPEAGLADAPAES
# Key:
# Assay in all cases: MAPPIT interaction score (arbitrary units); higher = stronger binary interaction signal, active = hit call of the paper
# [1] = molecular target: Acp1; settings: pair source set: RRS
# Protocol: (§1)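 MAPPIT in HEK293T cells: Drosophila bait and prey ORFs (from the FlyBi ORF collection) were co-transfected in quadruplicate, with two wells stimulated by erythropoietin. Interaction-dependent JAK-STAT activation was read out with a STAT-responsive firefly luciferase reporter. Positive calls use the 99th percentile of random reference set (RRS) scores within each batch […]. Batches Dvs01 and Dvs02 used the N-N configuration and Dvs04 the N-C configuration. Pairs come from FlyBi screens, CuraGen, DPiM, Finley Y2H, Lit-BM-16, Lit-BS-16 and RRS.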
# [2] = molecular target: ATPsynC; settings: MAPPIT configuration: N-C; pair source set: screen_3
# Protocol: as §1
# [3] = molecular target: ATPsyndelta; settings: MAPPIT configuration: N-C; pair source set: screen_4
# Protocol: as §1
# [4] = molecular target: CG15572; settings: MAPPIT configuration: N-C; pair source set: screen_4
# Protocol: as §1
# [5] = molecular target: CG42659; settings: MAPPIT configuration: N-C; pair source set: screen_3
# Protocol: as §1
# [6] = molecular target: Polr3E; settings: MAPPIT configuration: N-C; pair source set: screen_4
# Protocol: as §1
# [7] = molecular target: Ald1; settings: pair source set: Lit-BM-16
# Protocol: as §1
# [8] = molecular target: ATPsynCF6L; settings: MAPPIT configuration: N-C; pair source set: screen_3
# Protocol: as §1
# [9] = molecular target: CG13643; settings: MAPPIT configuration: N-C; pair source set: screen_3
# Protocol: as §1
# [10] = molecular target: Dpm3; settings: MAPPIT configuration: N-C; pair source set: screen_3
# Protocol: as §1
# [11] = molecular target: NaPi-T; settings: MAPPIT configuration: N-C; pair source set: screen_4
# Protocol: as §1
# [12] = molecular target: Pdk1; settings: MAPPIT configuration: N-N; pair source set: Curagen_high_conf
# Protocol: as §1
# 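Further: HEK293T cells with Epo stimulation, STAT-responsive firefly luciferase reporter, fold induction versus unstimulated cells divided by the larger fold induction of two negative controls lacking either bait or prey.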
binder,measurement,setting,value
B1,MAPPIT interaction score,[1]; MAPPIT configuration: N-C,-0.762
same,MAPPIT interaction score,[1]; MAPPIT configuration: N-N,0.149
B2,MAPPIT interaction score,[2],0.0375
B3,MAPPIT interaction score,[3],2.72
same,MAPPIT interaction score,[4],0.475
same,MAPPIT interaction score,[5],0.17
same,MAPPIT interaction score,[6],2.44
B4,MAPPIT interaction score,[7]; MAPPIT configuration: N-C,1.2
same,MAPPIT interaction score,[7]; MAPPIT configuration: N-N,4.7 (active)
B5,MAPPIT interaction score,[8],0.192
same,MAPPIT interaction score,[9],-0.565
same,MAPPIT interaction score,[10],0.043
same,MAPPIT interaction score,[11],1.02
same,MAPPIT interaction score,[12],-0.52
